# Experiments:
# Assay in all cases: DAPPL (digital affinity profiling via proximity ligation, sequencing); 10 mM Tris-HCl pH 7.5, 50 mM NaCl, 1 mM DTT, 4% glycerol, room temperature, 30 min; GST-TFs on glutathione beads, 16-mer random dsDNA library, 0.1% formaldehyde crosslink after washing; high values mean tight binding
# Conditions in all cases: protein: recombinant; tags: N-terminal GST; dsDNA, one strand shown
# ELK1 = target: T1, ELK1 (Homo sapiens, UniProt P19419 1-428)
# T1 sequence: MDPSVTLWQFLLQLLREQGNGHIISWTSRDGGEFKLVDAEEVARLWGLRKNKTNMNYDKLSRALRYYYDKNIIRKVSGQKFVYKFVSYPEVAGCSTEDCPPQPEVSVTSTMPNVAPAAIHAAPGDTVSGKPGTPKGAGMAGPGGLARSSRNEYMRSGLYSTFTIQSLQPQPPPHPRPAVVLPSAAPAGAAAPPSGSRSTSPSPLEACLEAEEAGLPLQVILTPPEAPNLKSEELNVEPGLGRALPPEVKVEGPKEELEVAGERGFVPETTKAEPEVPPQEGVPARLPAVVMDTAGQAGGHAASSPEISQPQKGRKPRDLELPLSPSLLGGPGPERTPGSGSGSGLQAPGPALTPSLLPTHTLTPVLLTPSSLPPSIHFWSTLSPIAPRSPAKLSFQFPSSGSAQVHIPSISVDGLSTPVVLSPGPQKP
# In short: (§1)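 Binding signal is each hexamer's read frequency for a factor divided by its frequency in the tag-only sample. The factors were GST-fused human transcription factors from yeast, captured on glutathione beads, DNA-barcoded and pooled with that sample. Pools were incubated with 200 nmole of a random double-stranded 16-mer DNA library in Tris/NaCl/DTT/glycerol buffer at room temperature for 30 min, then washed, crosslinked with 0.1% formaldehyde, proximity-ligated with BsaI/T4 ligase (1 h, 37 °C), PCR-amplified and sequenced on an Illumina NextSeq500.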
# GABPA = target: T2, GABPA (Homo sapiens, UniProt Q06546 1-454)
# T2 sequence: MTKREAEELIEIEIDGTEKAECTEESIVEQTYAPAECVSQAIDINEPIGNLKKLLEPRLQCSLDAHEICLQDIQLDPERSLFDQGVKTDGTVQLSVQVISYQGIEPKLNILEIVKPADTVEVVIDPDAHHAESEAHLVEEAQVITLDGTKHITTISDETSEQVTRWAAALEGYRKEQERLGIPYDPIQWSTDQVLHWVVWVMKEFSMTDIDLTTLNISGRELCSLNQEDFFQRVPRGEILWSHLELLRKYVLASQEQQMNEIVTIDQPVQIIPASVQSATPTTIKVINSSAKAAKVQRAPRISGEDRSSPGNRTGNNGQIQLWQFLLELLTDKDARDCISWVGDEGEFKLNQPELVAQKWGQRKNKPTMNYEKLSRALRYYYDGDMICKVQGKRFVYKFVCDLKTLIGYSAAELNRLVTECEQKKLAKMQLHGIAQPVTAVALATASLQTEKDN
# In short: as §1
# ERG = target: T3, ERG (Homo sapiens, UniProt P11308 1-479)
# T3 sequence: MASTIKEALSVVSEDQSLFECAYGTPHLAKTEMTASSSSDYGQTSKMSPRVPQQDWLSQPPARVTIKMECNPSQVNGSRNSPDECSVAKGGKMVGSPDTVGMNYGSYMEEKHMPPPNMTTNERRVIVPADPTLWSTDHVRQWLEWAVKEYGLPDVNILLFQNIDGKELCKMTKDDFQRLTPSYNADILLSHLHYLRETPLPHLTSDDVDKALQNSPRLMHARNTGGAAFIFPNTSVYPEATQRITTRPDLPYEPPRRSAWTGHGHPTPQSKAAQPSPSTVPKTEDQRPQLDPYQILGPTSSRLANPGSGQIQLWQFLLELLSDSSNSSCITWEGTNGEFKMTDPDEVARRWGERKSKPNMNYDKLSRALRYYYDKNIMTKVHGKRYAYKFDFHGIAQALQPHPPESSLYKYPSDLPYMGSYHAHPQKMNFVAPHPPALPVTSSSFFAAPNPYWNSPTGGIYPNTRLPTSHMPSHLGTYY
# In short: as §1
# ELF1 = ELF1 (Homo sapiens, UniProt P32519 1-619)
# In short: as §1
# EHF = target: T4, EHF (Homo sapiens, UniProt Q9NZC4 1-300)
# T4 sequence: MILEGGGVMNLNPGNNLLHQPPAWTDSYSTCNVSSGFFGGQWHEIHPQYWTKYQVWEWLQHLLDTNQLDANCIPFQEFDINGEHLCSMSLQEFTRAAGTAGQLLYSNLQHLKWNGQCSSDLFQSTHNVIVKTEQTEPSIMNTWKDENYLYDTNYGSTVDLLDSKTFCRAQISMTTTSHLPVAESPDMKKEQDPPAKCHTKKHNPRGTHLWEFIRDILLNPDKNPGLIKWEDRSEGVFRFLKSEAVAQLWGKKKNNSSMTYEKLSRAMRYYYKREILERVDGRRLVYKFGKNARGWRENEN
# In short: as §1
# SPIB = SPIB (Homo sapiens, UniProt Q01892 1-262)
# In short: as §1
# FEV = target: T5, FEV (Homo sapiens, UniProt Q99581 1-238)
# T5 sequence: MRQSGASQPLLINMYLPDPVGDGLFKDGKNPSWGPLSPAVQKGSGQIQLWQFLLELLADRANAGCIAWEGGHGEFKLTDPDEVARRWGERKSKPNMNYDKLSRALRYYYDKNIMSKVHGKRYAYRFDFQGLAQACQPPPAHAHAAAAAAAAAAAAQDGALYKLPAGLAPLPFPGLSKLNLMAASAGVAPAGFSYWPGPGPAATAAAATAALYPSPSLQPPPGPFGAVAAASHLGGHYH
# In short: as §1
# ETV5 = ETV5 (Homo sapiens, UniProt P41161 1-510)
# In short: as §1
# ELF4 = ELF4 (Homo sapiens, UniProt Q99607 1-663)
# In short: as §1
# ETV2 = target: T6, ETV2 (Homo sapiens, UniProt O00321 1-342)
# T6 sequence: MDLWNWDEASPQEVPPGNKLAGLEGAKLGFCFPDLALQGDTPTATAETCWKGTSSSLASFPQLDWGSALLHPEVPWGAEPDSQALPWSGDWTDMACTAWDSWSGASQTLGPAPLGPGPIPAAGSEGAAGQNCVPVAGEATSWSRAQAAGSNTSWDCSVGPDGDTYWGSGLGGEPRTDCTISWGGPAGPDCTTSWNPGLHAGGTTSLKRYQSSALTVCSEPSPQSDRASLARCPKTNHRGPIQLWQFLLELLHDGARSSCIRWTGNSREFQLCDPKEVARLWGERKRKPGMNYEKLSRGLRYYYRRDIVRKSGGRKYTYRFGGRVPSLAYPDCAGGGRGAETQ
# In short: as §1
# ETV3L = target: T7, ETV3L (Homo sapiens, UniProt Q6ZN32 1-361)
# T7 sequence: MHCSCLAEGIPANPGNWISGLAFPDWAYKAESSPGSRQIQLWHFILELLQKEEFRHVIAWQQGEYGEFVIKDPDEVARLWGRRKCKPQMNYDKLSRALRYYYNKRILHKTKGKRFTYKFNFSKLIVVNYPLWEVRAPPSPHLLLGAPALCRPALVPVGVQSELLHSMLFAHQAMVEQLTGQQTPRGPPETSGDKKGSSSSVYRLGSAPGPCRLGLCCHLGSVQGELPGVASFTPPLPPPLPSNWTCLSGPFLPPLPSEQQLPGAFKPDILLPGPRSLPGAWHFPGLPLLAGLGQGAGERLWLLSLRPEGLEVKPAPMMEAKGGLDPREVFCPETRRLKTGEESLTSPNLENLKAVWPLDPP
# In short: as §1
# ETS2 = target: T8, ETS2 (Homo sapiens, UniProt P15036 1-469)
# T8 sequence: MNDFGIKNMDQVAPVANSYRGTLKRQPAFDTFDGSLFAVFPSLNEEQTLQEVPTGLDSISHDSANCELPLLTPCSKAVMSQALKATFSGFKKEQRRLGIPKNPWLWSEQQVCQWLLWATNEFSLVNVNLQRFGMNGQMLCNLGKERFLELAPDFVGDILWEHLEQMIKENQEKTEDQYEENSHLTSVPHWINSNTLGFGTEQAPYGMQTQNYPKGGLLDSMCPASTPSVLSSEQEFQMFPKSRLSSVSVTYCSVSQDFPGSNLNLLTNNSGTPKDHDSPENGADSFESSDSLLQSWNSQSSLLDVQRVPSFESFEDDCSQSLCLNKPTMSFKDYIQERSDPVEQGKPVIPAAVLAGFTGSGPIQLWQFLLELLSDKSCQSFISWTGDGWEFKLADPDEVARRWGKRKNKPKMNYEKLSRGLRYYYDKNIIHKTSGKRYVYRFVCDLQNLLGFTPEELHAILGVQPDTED
# In short: as §1
# SPDEF = target: T9, SPDEF (Homo sapiens, UniProt O95238 1-335)
# T9 sequence: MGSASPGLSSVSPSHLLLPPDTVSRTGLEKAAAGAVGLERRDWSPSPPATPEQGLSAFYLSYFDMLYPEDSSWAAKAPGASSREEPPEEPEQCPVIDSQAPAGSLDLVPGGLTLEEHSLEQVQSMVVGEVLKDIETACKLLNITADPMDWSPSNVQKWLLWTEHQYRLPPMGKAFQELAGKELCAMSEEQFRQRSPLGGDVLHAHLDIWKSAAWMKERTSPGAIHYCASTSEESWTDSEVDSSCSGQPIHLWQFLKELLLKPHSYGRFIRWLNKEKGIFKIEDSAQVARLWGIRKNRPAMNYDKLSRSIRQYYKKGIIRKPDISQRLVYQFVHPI
# In short: as §1
# ETV3 = target: T10, ETV3 (Homo sapiens, UniProt P41162-2 1-143)
# T10 sequence: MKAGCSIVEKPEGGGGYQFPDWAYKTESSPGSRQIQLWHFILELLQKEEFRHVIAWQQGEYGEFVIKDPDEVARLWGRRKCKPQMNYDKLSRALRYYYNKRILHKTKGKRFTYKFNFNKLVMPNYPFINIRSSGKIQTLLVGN
# In short: as §1
# ETV6 = ETV6 (Homo sapiens, UniProt P41212 1-452)
# In short: as §1
# SPIB, sequence (Q01892 whole entry): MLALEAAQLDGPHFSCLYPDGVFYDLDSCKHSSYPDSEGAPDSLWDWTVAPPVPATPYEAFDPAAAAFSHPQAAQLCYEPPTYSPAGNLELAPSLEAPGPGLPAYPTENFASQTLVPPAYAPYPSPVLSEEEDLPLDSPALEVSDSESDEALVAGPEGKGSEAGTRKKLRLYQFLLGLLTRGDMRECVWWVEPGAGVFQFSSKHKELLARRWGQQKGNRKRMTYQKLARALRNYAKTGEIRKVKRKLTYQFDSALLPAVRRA
# ETV6, sequence (P41212 whole entry): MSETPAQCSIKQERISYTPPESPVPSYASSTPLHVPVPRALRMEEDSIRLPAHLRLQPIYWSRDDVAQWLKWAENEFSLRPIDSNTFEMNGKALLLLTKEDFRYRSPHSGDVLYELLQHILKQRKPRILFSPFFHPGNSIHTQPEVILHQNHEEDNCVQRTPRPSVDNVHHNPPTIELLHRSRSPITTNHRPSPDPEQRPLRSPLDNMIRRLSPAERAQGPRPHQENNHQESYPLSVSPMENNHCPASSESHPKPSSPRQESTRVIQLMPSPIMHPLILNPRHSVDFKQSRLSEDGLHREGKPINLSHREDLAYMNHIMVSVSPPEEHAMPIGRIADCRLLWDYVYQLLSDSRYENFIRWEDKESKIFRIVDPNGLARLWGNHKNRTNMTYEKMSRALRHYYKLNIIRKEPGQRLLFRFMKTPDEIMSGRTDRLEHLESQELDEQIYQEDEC
# ETV5, sequence (P41161 whole entry): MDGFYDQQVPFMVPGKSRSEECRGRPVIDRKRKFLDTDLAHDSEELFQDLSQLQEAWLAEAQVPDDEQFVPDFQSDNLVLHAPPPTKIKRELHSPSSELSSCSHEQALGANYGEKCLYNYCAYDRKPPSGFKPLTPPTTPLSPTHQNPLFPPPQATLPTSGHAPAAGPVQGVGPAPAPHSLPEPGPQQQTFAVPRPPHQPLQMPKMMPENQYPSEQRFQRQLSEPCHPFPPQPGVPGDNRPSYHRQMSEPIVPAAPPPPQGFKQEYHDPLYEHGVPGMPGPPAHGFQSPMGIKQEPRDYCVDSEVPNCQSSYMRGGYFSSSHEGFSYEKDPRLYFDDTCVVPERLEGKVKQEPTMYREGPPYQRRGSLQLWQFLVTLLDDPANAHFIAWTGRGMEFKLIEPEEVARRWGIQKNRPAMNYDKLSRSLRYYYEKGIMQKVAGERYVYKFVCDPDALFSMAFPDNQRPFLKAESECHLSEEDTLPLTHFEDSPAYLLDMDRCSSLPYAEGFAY
# ELF1, sequence (P32519 whole entry): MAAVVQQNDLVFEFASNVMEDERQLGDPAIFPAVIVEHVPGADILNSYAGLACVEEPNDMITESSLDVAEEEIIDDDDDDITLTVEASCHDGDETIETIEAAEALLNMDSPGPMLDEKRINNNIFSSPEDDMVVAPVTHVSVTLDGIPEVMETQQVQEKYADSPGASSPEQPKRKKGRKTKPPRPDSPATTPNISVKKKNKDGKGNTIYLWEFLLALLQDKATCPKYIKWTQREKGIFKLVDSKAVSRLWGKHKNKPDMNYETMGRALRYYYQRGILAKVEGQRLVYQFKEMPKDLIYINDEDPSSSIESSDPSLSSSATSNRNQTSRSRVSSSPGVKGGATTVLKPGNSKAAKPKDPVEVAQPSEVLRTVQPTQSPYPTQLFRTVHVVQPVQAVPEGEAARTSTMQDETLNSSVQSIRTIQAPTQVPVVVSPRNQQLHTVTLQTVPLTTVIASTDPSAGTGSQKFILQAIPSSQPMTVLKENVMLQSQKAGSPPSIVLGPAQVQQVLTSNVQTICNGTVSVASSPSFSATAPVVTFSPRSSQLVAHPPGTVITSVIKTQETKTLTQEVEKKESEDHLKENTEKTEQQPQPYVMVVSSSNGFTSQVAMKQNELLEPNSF
# ELF4, sequence (Q99607 whole entry): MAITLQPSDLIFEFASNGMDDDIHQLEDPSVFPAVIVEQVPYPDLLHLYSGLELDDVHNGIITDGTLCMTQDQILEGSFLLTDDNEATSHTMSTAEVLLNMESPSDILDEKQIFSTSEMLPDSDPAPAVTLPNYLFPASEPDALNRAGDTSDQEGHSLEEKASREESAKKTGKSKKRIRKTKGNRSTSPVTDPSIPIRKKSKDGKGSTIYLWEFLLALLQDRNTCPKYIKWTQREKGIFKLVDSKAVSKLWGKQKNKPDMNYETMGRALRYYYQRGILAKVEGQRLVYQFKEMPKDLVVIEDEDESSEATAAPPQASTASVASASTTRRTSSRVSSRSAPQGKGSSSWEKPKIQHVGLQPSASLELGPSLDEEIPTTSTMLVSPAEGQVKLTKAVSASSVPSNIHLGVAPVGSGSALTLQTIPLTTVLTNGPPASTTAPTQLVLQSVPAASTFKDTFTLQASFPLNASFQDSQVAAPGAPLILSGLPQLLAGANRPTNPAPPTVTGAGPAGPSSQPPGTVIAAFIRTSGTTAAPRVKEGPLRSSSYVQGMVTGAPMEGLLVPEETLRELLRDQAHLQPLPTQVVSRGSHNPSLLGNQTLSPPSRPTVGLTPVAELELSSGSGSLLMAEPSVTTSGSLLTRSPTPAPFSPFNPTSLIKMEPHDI
sequence,measurement,setting,value
AGGACC,binding signal,ELK1,"1.07 fold enrichment (6-mer frequency, TF over GST control)"
same,binding signal,GABPA,"1.07 fold enrichment (6-mer frequency, TF over GST control)"
same,binding signal,ERG,"1.09 fold enrichment (6-mer frequency, TF over GST control)"
same,binding signal,ELF1,"1.06 fold enrichment (6-mer frequency, TF over GST control)"
same,binding signal,EHF,"1.02 fold enrichment (6-mer frequency, TF over GST control)"
same,binding signal,SPIB,"1.05 fold enrichment (6-mer frequency, TF over GST control)"
same,binding signal,FEV,"1.07 fold enrichment (6-mer frequency, TF over GST control)"
same,binding signal,ETV5,"1.04 fold enrichment (6-mer frequency, TF over GST control)"
same,binding signal,ELF4,"1.06 fold enrichment (6-mer frequency, TF over GST control)"
same,binding signal,ETV2,"1.18 fold enrichment (6-mer frequency, TF over GST control)"
same,binding signal,ETV3L,"1.07 fold enrichment (6-mer frequency, TF over GST control)"
same,binding signal,ETS2,"1.04 fold enrichment (6-mer frequency, TF over GST control)"
same,binding signal,SPDEF,"1.06 fold enrichment (6-mer frequency, TF over GST control)"
same,binding signal,ETV3,"1.03 fold enrichment (6-mer frequency, TF over GST control)"
same,binding signal,ETV6,"1.02 fold enrichment (6-mer frequency, TF over GST control)"

# Source: paper PMC7862700, “An all-to-all approach to the identification of sequence-specific readers for epigenetic DNA modifications on cytosine”
